Results from the supplement of paper PMC10127200.
Structures can show the parent of a compound that is named as a salt.

Columns and labels:
Assay in all cases: Euclidean distance of Cell Painting phenotypic profile (signed KS, 77 features) to DMSO centroid (dimensionless distance); 5 or 10 uM (library dependent); higher = stronger phenotypic change vs DMSO (phenoactivity)
Conditions in all cases: 48 h
786-O = tested on: 786-O
In short: (§1)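 Five cancer lines and a healthy fibroblast line received library compounds at 10 or 5 uM (library-dependent, 0.1% DMSO final) for 48 h. Stained cells were imaged confocally at 20X (9 fields/well). Harmony extracted 77 features, each scored as a signed Kolmogorov-Smirnov statistic against same-plate vehicle wells. Profiles were plate-position corrected, correlation-weighted and replicate-averaged at the top dose. Phenoactivity is the Euclidean distance from each profile to the median vehicle profile.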

A549 = tested on: A549
In short: as §1

DU145 = tested on: DU145
In short: as §1

FB = tested on: FB
In short: as §1

HEPG2 = tested on: HEPG2
In short: as §1

OVCAR4 = tested on: OVCAR4
In short: as §1

SMILES	Euclidean distance (786-O)	Euclidean distance (A549)	Euclidean distance (DU145)	Euclidean distance (FB)	Euclidean distance (HEPG2)	Euclidean distance (OVCAR4)
CN(C)CCC=C1c2ccccc2CCc2ccccc21 [Amitriptyline HCl]	1.34	1.54	1.54	1.52	1.48	1.99
COc1cccc(N2CCN(C3=Nc4c(F)cccc4C(CC(=O)O)N3c3cc(C(F)(F)F)ccc3OC)CC2)c1 (stereo unspecified) [Letermovir(AIC246)]	1.22	1.44	0.984	0.978	0.523	1.01
C[C@H]1COc2c(C3(N)CC3)c(F)cc3c(=O)c(C(=O)O)cn1c23 [Pazufloxacin mesylate]	1	1.18	0.975	0.993	1.28	1.36
CCC(=O)O[C@H]1[C@H](O[C@@H]2[C@@H](C)[C@H](O[C@H]3C[C@@](C)(OC)[C@@H](O)[C@H](C)O3)[C@@H](C)C(=O)O[C@H](CC)[C@@](C)(O)[C@H](O)[C@@H](C)C(=O)[C@H](C)C[C@@]2(C)O)O[C@H](C)C[C@@H]1N(C)C [Erythromycin estolate]	0.939	1.04	1.77	1.82	0.988	1.19
CCN1CCCC1CNC(=O)c1cc(S(=O)(=O)CC)c(N)cc1OC (stereo unspecified) [Amisulpride]	1.04	0.717	1.15	1.07	0.566	1.01
CN1CCN2c3ncccc3Cc3ccccc3C2C1 (stereo unspecified) [Mirtazapine]	0.981	0.95	0.897	0.869	0.332	1.12
CC(O)Cn1cnc2c1c(=O)n(C)c(=O)n2C (stereo unspecified) [Proxyphylline]	1.48	0.998	0.788	0.934	0.686	1.03
O=C(CCCCCCC(=O)Nc1ccccc1)NO [Vorinostat (SAHA. MK0683)]	3.44	2.96	3.15	3.77	3.15	2.85
CC(=O)N[C@@H](CS)C(=O)O [Acetylcysteine]	0.996	1.28	1.2	0.709	0.571	1.6
O=C(O)/C=C/c1ccc(Cn2ccnc2)cc1 [Ozagrel HCl]	0.843	0.862	1.12	0.899	1.97	1.61
COc1ccc([C@H]2CNC(=O)C2)cc1OC1CCCC1 [S- (+)-Rolipram]	1.12	1.46	1	0.792	1.24	1.49
CCCCCC(=O)O[C@]1(C(C)=O)CC[C@H]2[C@@H]3CCC4=CC(=O)CC[C@]4(C)[C@H]3CC[C@@]21C [Hydroxyprogesterone caproate]	0.774	1.41	2.27	1.18	0.603	0.921
CCc1ccc(N(CC(C)C)S(=O)(=O)c2ccc(OCC3CCOCC3)c(CO)c2)cc1	1.56	1.56	1.9	1.05	0.857	1.66
COC[C@H]1C[C@@H](c2nc(-c3ccc4c(c3)COc3cc5c(ccc6nc([C@@H]7CC[C@H](C)N7C(=O)[C@@H](NC(=O)OC)C(C)C)[nH]c65)cc3-4)c[nH]2)N(C(=O)[C@H](NC(=O)OC)c2ccccc2)C1 [Velpatasvir]	1.14	1.43	1.28	2.05	1.32	1.1
CCC[C@@H]1C[C@@H](C(=O)N[C@@H]([C@H]2O[C@H](SC)[C@H](O)[C@@H](O)[C@H]2O)[C@@H](C)O)N(C)C1 [Lincomycin Hydrochloride Monohydrate]	0.425	0.311	0.923	0.981	0.275	1.41
COc1c(N2C[C@@H]3CCCN[C@@H]3C2)c(F)cc2c(=O)c(C(=O)O)cn(C3CC3)c12 [Moxifloxacin]	1.32	0.519	0.919	1.06	0.804	0.918
COC(=O)c1ccc2c(c1)NC(=O)/C2=C(\Nc1ccc(N(C)C(=O)CN2CCN(C)CC2)cc1)c1ccccc1 [Nintedanib (BIBF 1120)]	3.7	4.29	2.53	4.05	2.66	3.01
CCN[C@H]1C[C@H](C)S(=O)(=O)c2sc(S(N)(=O)=O)cc21 [Dorzolamide HCl]	1.17	0.786	1.03	1.31	1.06	1.09
O=C(Nc1cccnc1)N1CCC(Cc2cccc(Oc3ccc(C(F)(F)F)cn3)c2)CC1	0.844	1.34	0.774	0.825	1.94	0.736
CO[C@H]1C[C@@H]2CC[C@@H](C)[C@@](O)(O2)C(=O)C(=O)N2CCCC[C@H]2C(=O)O[C@H]([C@H](C)C[C@@H]2CC[C@@H](O)[C@H](OC)C2)CC(=O)[C@H](C)/C=C(\C)[C@@H](O)[C@@H](OC)C(=O)[C@H](C)C[C@H](C)/C=C/C=C/C=C/1C [Rapamycin (Sirolimus)]	2.74	1.97	1.21	3.07	1.86	2.1
CN(C)[C@@H]1C(O)=C(C(N)=O)C(=O)[C@@]2(O)C(O)=C3C(=O)c4c(O)ccc(Cl)c4[C@@](C)(O)[C@H]3C[C@@H]12 [Chlortetracycline HCl]	1.45	0.912	1.04	0.904	0.464	1.05
CCOC(N)=O [Urethane]	1.2	0.492	0.675	0.718	0.46	1.46
Cc1nnc(SCC2=C(C(=O)O)N3C(=O)[C@@H](NC(=O)Cn4cc(Cl)c(=O)c(Cl)c4)[C@H]3SC2)s1 [Cefazedone]	1.36	0.841	0.667	1.16	0.733	0.862
C[N+]1(C)CCC(OC(=O)C(O)(c2ccccc2)C2CCCC2)C1 (stereo unspecified) [Glycopyrrolate]	1.08	0.747	1.06	1.02	0.678	1.74
O=C1c2c(O)cc(O)cc2OC(c2ccc(O)c(O)c2)C1O (stereo unspecified) [Taxifolin (Dihydroquercetin)]	1.12	0.542	1.09	1.25	0.834	0.517
CCC(CC)(NC(=O)C(C)C)C(=O)N[C@@H](CCCN=C(N)N)C(=O)NC1(C(=O)NC(c2ccc(F)cc2)c2ccc(F)cc2)CCCC1	0.761	0.796	1.14	0.736	0.712	0.893
